# Key:
# [1] = molecular target: POU1 (OCT1 POU domain) (human, UniProt P14859 260-458); experiment: EMSA-SELEX-seq; no BOB1; 20 mM Tris-HCl pH 7.6, 140 mM NaCl, 10% glycerol, 0.5 mM EDTA, 0.05% Triton X-100, 0.1 mg/mL BSA, 0.1 mg/mL poly(dI-dC), 5 mM DTT, room temperature, 20 min; high values mean tight binding; conditions: protein: recombinant; dsDNA, one strand shown
# Method in brief: (§1)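 Binding preference is reported as the percentage of sequenced 8-mers that match a motif pattern. Tagged POU-domain proteins were made in E. coli BL21, purified under denaturing conditions and renatured. A 30 ng portion was combined with 300 ng of a PCR-amplified double-stranded random 35-nt library, with or without 28 ng coactivator protein, in 20 μL Tris–HCl pH 7.6 binding buffer for 20 min at RT. Complex bands were excised from native 6% PAGE, eluted and PCR-amplified over four rounds before Illumina sequencing.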
# [2] = molecular target: T1, POU2 (OCT2 POU domain) (human, UniProt P09086 175-386); experiment: as above; conditions: protein: recombinant; dsDNA, one strand shown
# T1 sequence: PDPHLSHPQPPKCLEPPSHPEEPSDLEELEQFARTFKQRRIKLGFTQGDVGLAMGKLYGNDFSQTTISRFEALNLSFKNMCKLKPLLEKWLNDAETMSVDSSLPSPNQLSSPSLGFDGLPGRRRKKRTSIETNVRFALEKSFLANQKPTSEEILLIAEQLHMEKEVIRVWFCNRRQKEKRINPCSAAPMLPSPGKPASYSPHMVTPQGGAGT
# Method in brief: as §1
# [3] = molecular target: POU1 (OCT1 POU domain);BOB1 (OBF1, OCA-B) (human;human, UniProt P14859;Q16633 260-458;1-256, |); experiment: EMSA-SELEX-seq; with BOB1 (ternary complex band); 20 mM Tris-HCl pH 7.6, 140 mM NaCl, 10% glycerol, 0.5 mM EDTA, 0.05% Triton X-100, 0.1 mg/mL BSA, 0.1 mg/mL poly(dI-dC), 5 mM DTT, room temperature, 20 min; high values mean tight binding; conditions: protein: recombinant;recombinant; copies: 1;1; dsDNA, one strand shown
# Method in brief: as §1
# [4] = molecular target: T2, POU2 (OCT2 POU domain);BOB1 (OBF1, OCA-B) (human;human, UniProt P09086;Q16633 175-386;1-256, |); experiment: as above; conditions: protein: recombinant;recombinant; copies: 1;1; dsDNA, one strand shown
# T2 sequence 1: T1 sequence
# T2 sequence 2: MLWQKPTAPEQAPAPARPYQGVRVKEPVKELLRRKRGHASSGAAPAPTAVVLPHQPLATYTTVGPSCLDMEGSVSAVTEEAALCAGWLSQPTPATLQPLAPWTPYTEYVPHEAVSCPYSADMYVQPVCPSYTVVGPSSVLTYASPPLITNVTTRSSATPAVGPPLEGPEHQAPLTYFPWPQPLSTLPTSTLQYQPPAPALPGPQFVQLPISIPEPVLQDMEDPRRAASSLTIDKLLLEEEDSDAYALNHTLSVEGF
# Method in brief: as §1
# POU1 (OCT1 POU domain), sequence (P14859 260-458): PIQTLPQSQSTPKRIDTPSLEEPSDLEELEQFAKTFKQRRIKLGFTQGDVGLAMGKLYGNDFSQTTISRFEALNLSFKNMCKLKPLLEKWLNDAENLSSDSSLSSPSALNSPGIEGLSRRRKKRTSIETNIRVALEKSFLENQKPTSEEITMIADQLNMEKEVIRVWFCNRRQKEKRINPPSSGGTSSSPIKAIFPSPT
Sequence,binding signal [1],binding signal [2],binding signal [3],binding signal [4]
ATTAGAAT,0.5 % of ANNNNAAN 8-mers,0.61 % of ANNNNAAN 8-mers,0.133 % of ANNNNAAN 8-mers,0.18 % of ANNNNAAN 8-mers
ACGGTAAT,0.0984 % of ANNNNAAN 8-mers,0.143 % of ANNNNAAN 8-mers,0.0741 % of ANNNNAAN 8-mers,0.109 % of ANNNNAAN 8-mers
AGCTTAAC,0.0194 % of ANNNNAAN 8-mers,0.0219 % of ANNNNAAN 8-mers,0.0195 % of ANNNNAAN 8-mers,0.0165 % of ANNNNAAN 8-mers
ATGTTAAT,1.39 % of ANNNNAAN 8-mers,1.31 % of ANNNNAAN 8-mers,0.208 % of ANNNNAAN 8-mers,0.24 % of ANNNNAAN 8-mers
ATCAGAAT,0.085 % of ANNNNAAN 8-mers,0.116 % of ANNNNAAN 8-mers,0.0777 % of ANNNNAAN 8-mers,0.0784 % of ANNNNAAN 8-mers
AGGCAAAA,0.236 % of ANNNNAAN 8-mers,0.136 % of ANNNNAAN 8-mers,0.454 % of ANNNNAAN 8-mers,0.204 % of ANNNNAAN 8-mers
AAGGGAAG,0.05 % of ANNNNAAN 8-mers,0.0541 % of ANNNNAAN 8-mers,0.0511 % of ANNNNAAN 8-mers,0.0388 % of ANNNNAAN 8-mers
AGCACAAA,0.0256 % of ANNNNAAN 8-mers,0.0242 % of ANNNNAAN 8-mers,0.0277 % of ANNNNAAN 8-mers,0.033 % of ANNNNAAN 8-mers
AACGCAAA,0.147 % of ANNNNAAN 8-mers,0.0978 % of ANNNNAAN 8-mers,0.266 % of ANNNNAAN 8-mers,0.229 % of ANNNNAAN 8-mers
AACGTAAG,0.0301 % of ANNNNAAN 8-mers,0.0351 % of ANNNNAAN 8-mers,0.0336 % of ANNNNAAN 8-mers,0.0305 % of ANNNNAAN 8-mers
AGGAAAAT,0.287 % of ANNNNAAN 8-mers,0.2 % of ANNNNAAN 8-mers,0.507 % of ANNNNAAN 8-mers,0.347 % of ANNNNAAN 8-mers
ACTGGAAA,0.0362 % of ANNNNAAN 8-mers,0.0328 % of ANNNNAAN 8-mers,0.0375 % of ANNNNAAN 8-mers,0.0429 % of ANNNNAAN 8-mers
ACGAAAAC,0.0256 % of ANNNNAAN 8-mers,0.0259 % of ANNNNAAN 8-mers,0.0289 % of ANNNNAAN 8-mers,0.0264 % of ANNNNAAN 8-mers
AGAATAAG,0.0686 % of ANNNNAAN 8-mers,0.101 % of ANNNNAAN 8-mers,0.0527 % of ANNNNAAN 8-mers,0.0702 % of ANNNNAAN 8-mers
AATCCAAG,0.0324 % of ANNNNAAN 8-mers,0.0339 % of ANNNNAAN 8-mers,0.0425 % of ANNNNAAN 8-mers,0.0371 % of ANNNNAAN 8-mers
ATTCCAAT,0.0767 % of ANNNNAAN 8-mers,0.11 % of ANNNNAAN 8-mers,0.057 % of ANNNNAAN 8-mers,0.0751 % of ANNNNAAN 8-mers
ACCCTAAG,0.0118 % of ANNNNAAN 8-mers,0.0178 % of ANNNNAAN 8-mers,0.0133 % of ANNNNAAN 8-mers,0.0107 % of ANNNNAAN 8-mers
AGCAGAAC,0.0179 % of ANNNNAAN 8-mers,0.0299 % of ANNNNAAN 8-mers,0.0211 % of ANNNNAAN 8-mers,0.014 % of ANNNNAAN 8-mers
ACGATAAA,0.037 % of ANNNNAAN 8-mers,0.0432 % of ANNNNAAN 8-mers,0.0324 % of ANNNNAAN 8-mers,0.0487 % of ANNNNAAN 8-mers
ATCGGAAC,0.0175 % of ANNNNAAN 8-mers,0.0242 % of ANNNNAAN 8-mers,0.023 % of ANNNNAAN 8-mers,0.0231 % of ANNNNAAN 8-mers
ACCAAAAC,0.0168 % of ANNNNAAN 8-mers,0.0242 % of ANNNNAAN 8-mers,0.032 % of ANNNNAAN 8-mers,0.0206 % of ANNNNAAN 8-mers
ATAGGAAC,0.0339 % of ANNNNAAN 8-mers,0.0449 % of ANNNNAAN 8-mers,0.0375 % of ANNNNAAN 8-mers,0.0545 % of ANNNNAAN 8-mers
AGAGAAAC,0.0221 % of ANNNNAAN 8-mers,0.0247 % of ANNNNAAN 8-mers,0.0332 % of ANNNNAAN 8-mers,0.0231 % of ANNNNAAN 8-mers
ACAAAAAG,0.0549 % of ANNNNAAN 8-mers,0.0489 % of ANNNNAAN 8-mers,0.0683 % of ANNNNAAN 8-mers,0.0429 % of ANNNNAAN 8-mers
ACGCGAAA,0.0179 % of ANNNNAAN 8-mers,0.0265 % of ANNNNAAN 8-mers,0.0211 % of ANNNNAAN 8-mers,0.0314 % of ANNNNAAN 8-mers

Sequence,binding signal [1],binding signal [2],binding signal [3],binding signal [4]
ACGATAAG,0.0275 % of ANNNNAAN 8-mers,0.0311 % of ANNNNAAN 8-mers,0.0215 % of ANNNNAAN 8-mers,0.0314 % of ANNNNAAN 8-mers
AAGTAAAC,0.0477 % of ANNNNAAN 8-mers,0.0489 % of ANNNNAAN 8-mers,0.0535 % of ANNNNAAN 8-mers,0.0487 % of ANNNNAAN 8-mers
ATGCCAAT,0.0648 % of ANNNNAAN 8-mers,0.0857 % of ANNNNAAN 8-mers,0.0609 % of ANNNNAAN 8-mers,0.0627 % of ANNNNAAN 8-mers
ATCCCAAG,0.0172 % of ANNNNAAN 8-mers,0.0167 % of ANNNNAAN 8-mers,0.0246 % of ANNNNAAN 8-mers,0.0198 % of ANNNNAAN 8-mers
AATCGAAC,0.0366 % of ANNNNAAN 8-mers,0.0334 % of ANNNNAAN 8-mers,0.0347 % of ANNNNAAN 8-mers,0.0512 % of ANNNNAAN 8-mers
ATTGAAAA,0.09 % of ANNNNAAN 8-mers,0.076 % of ANNNNAAN 8-mers,0.0925 % of ANNNNAAN 8-mers,0.0627 % of ANNNNAAN 8-mers
AGAGCAAG,0.0156 % of ANNNNAAN 8-mers,0.0213 % of ANNNNAAN 8-mers,0.0191 % of ANNNNAAN 8-mers,0.0132 % of ANNNNAAN 8-mers
ATCGTAAA,0.0553 % of ANNNNAAN 8-mers,0.0552 % of ANNNNAAN 8-mers,0.0531 % of ANNNNAAN 8-mers,0.0471 % of ANNNNAAN 8-mers
AAGTTAAC,0.0347 % of ANNNNAAN 8-mers,0.038 % of ANNNNAAN 8-mers,0.0355 % of ANNNNAAN 8-mers,0.0355 % of ANNNNAAN 8-mers
ATGGCAAT,0.0545 % of ANNNNAAN 8-mers,0.0719 % of ANNNNAAN 8-mers,0.0484 % of ANNNNAAN 8-mers,0.0578 % of ANNNNAAN 8-mers
AGTCTAAC,0.021 % of ANNNNAAN 8-mers,0.0207 % of ANNNNAAN 8-mers,0.0199 % of ANNNNAAN 8-mers,0.0231 % of ANNNNAAN 8-mers
ATTCGAAT,0.117 % of ANNNNAAN 8-mers,0.137 % of ANNNNAAN 8-mers,0.08 % of ANNNNAAN 8-mers,0.102 % of ANNNNAAN 8-mers
ATCGAAAG,0.0294 % of ANNNNAAN 8-mers,0.0288 % of ANNNNAAN 8-mers,0.0379 % of ANNNNAAN 8-mers,0.0272 % of ANNNNAAN 8-mers
ATGGGAAA,0.098 % of ANNNNAAN 8-mers,0.1 % of ANNNNAAN 8-mers,0.118 % of ANNNNAAN 8-mers,0.0784 % of ANNNNAAN 8-mers
ACTTAAAT,0.0767 % of ANNNNAAN 8-mers,0.11 % of ANNNNAAN 8-mers,0.0714 % of ANNNNAAN 8-mers,0.057 % of ANNNNAAN 8-mers
ATTTAAAC,0.137 % of ANNNNAAN 8-mers,0.161 % of ANNNNAAN 8-mers,0.117 % of ANNNNAAN 8-mers,0.109 % of ANNNNAAN 8-mers
AGTGCAAT,0.0347 % of ANNNNAAN 8-mers,0.0455 % of ANNNNAAN 8-mers,0.0367 % of ANNNNAAN 8-mers,0.0396 % of ANNNNAAN 8-mers
ACGGGAAC,0.0225 % of ANNNNAAN 8-mers,0.027 % of ANNNNAAN 8-mers,0.0215 % of ANNNNAAN 8-mers,0.0231 % of ANNNNAAN 8-mers
ATTCCAAA,0.0481 % of ANNNNAAN 8-mers,0.0564 % of ANNNNAAN 8-mers,0.041 % of ANNNNAAN 8-mers,0.0578 % of ANNNNAAN 8-mers
ACCTGAAG,0.0137 % of ANNNNAAN 8-mers,0.0161 % of ANNNNAAN 8-mers,0.0164 % of ANNNNAAN 8-mers,0.0206 % of ANNNNAAN 8-mers
ATTAAAAA,0.172 % of ANNNNAAN 8-mers,0.219 % of ANNNNAAN 8-mers,0.114 % of ANNNNAAN 8-mers,0.09 % of ANNNNAAN 8-mers
AGGCCAAT,0.0339 % of ANNNNAAN 8-mers,0.0443 % of ANNNNAAN 8-mers,0.0316 % of ANNNNAAN 8-mers,0.0413 % of ANNNNAAN 8-mers
ATACCAAT,0.0465 % of ANNNNAAN 8-mers,0.0518 % of ANNNNAAN 8-mers,0.0394 % of ANNNNAAN 8-mers,0.0471 % of ANNNNAAN 8-mers
AACGGAAC,0.0187 % of ANNNNAAN 8-mers,0.0201 % of ANNNNAAN 8-mers,0.025 % of ANNNNAAN 8-mers,0.0206 % of ANNNNAAN 8-mers

# From article PMC10812921, “Transcriptional Coactivator BOB1 (OBF1, OCA-B) Modulates the Specificity of DNA Recognition by the POU-Domain Factors OCT1 and OCT2 in a Monomeric Configuration”
